Results with a measured potency or affinity are listed apart. Records with an inconclusive call do not appear. Active and inactive are the calls of the source. How the calls were made is not given here.

One experiment is described as follows: general cell-killing toxicity readout – plate reader, dry powder samples, cytotoxicity control for PAX8 inhibitor project, dose response (AID 743021). Conditions: cell line, non-specific cytotoxicity counter-screen; series mostly up to 35 µM.
`C[C@@H]1CCCCO[C@H](CN(C)C(=O)Nc2ccc(C(F)(F)F)cc2)[C@@H](C)CN([C@@H](C)CO)C(=O)c2cc(NC(=O)Nc3ccc(C(F)(F)F)cc3)ccc2O1`: the molecule was called inactive. Turning to `CC(C)NC(=O)N(C)C[C@H]1OCCCC[C@@H](C)Oc2ccc(NC(=O)Nc3ccc(C(F)(F)F)cc3)cc2C(=O)N([C@@H](C)CO)C[C@H]1C`, the outcome was inactive. As for `C[C@@H]1CN([C@H](C)CO)C(=O)c2cc(NC(=O)Nc3cccc4ccccc34)ccc2O[C@@H]1CN(C)C(=O)Nc1cccc2ccccc12`, the molecule was classed as inactive. Same read-out and setting: next, `C[C@@H]1CN([C@H](C)CO)C(=O)c2cccc(NC(=O)Nc3cccc4ccccc34)c2O[C@@H]1CN(C)S(=O)(=O)c1ccc(Cl)cc1`: “inactive”; `C[C@H]1CCCCO[C@H](CN(C)Cc2ccc(C(F)(F)F)cc2)[C@@H](C)CN([C@@H](C)CO)C(=O)c2cc(NS(=O)(=O)c3ccc(F)cc3)ccc2O1`: “inactive”. Regarding `C[C@@H]1CN([C@H](C)CO)C(=O)c2cc(NC(=O)Nc3ccc(F)cc3)ccc2O[C@@H](C)CCCCO[C@@H]1CN(C)Cc1ccc(Cl)c(Cl)c1`, the molecule was classed as inactive. With `C[C@H](CO)N1C[C@H](C)[C@@H](CN(C)S(=O)(=O)c2cccc(F)c2)OCc2ccccc2-c2c(n(C)c3ccccc23)C1=O`, the molecule was classed as inactive. On the same count and under the same terms, under `C[C@@H]1CN([C@H](C)CO)C(=O)c2cc(NC(=O)Cc3ccccc3)ccc2O[C@@H](C)CCCCO[C@@H]1CN(C)Cc1ccc(C(F)(F)F)cc1` stands “inactive”; under `C[C@@H]1CN([C@H](C)CO)C(=O)CCCn2cc(nn2)CO[C@H]1CN(C)C(=O)Nc1ccc(-c2cccs2)cc1`, “inactive”; under `C[C@H]1CCCCO[C@H](CN(C)C(=O)C2CCCCC2)[C@@H](C)CN([C@@H](C)CO)C(=O)c2cc(NS(=O)(=O)c3ccc(Cl)cc3)ccc2O1`, “inactive”. On to `C[C@@H]1CCCCO[C@@H](CN(C)S(=O)(=O)c2ccc(F)cc2)[C@H](C)CN([C@H](C)CO)C(=O)c2cc(NS(=O)(=O)c3ccc(Cl)cc3)ccc2O1`, for which the outcome was inactive.

Regarding `Cc1noc(C)c1S(=O)(=O)Nc1ccc2c(c1)C(=O)N([C@H](C)CO)C[C@@H](C)[C@H](CN(C)C(=O)Nc1ccc(C(F)(F)F)cc1)OCCCC[C@@H](C)O2`, the molecule was called inactive. Same read-out and setting: under `C[C@@H]1CCCCO[C@H](CN(C)Cc2ccc(C(F)(F)F)cc2)[C@H](C)CN([C@@H](C)CO)C(=O)c2cc(NS(=O)(=O)c3ccc(Cl)cc3)ccc2O1` stands “inactive”.

A further experiment can be described thus: IGROV1 cell killing – plate reader, dry powder samples, PAX8 inhibitor project, dose response (AID 743043).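 Further: more negative means fewer viable cells or more cytotoxicity.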 Conditions: IGROV1 ovarian cancer cell cytotoxicity; series mostly up to 35 µM.
Consider `C[C@@H]1CN([C@H](C)CO)C(=O)c2cc(NC(=O)Nc3ccc(F)cc3)ccc2O[C@@H](C)CCCCO[C@H]1CN(C)C(=O)NC1CCCCC1`, for which the molecule was called inactive. Regarding `Cc1ccc(S(=O)(=O)Nc2ccc3c(c2)C(=O)N([C@H](C)CO)C[C@@H](C)[C@H](CN(C)Cc2ccc(Cl)c(Cl)c2)OCCCC[C@H](C)O3)cc1`, the molecule was classed as inactive.

On to `COc1ccc(S(=O)(=O)Nc2ccc3c(c2)CC(=O)N([C@@H](C)CO)C[C@@H](C)[C@H](CN(C)Cc2ccc(C(F)(F)F)cc2)O3)cc1`, for which the call was inactive. Regarding `C[C@@H]1CCCCO[C@@H](CN(C)C(=O)c2ccccc2)[C@H](C)CN([C@H](C)CO)C(=O)c2cc(NC(=O)Nc3ccc(C(F)(F)F)cc3)ccc2O1`, the call was inactive. `O=C(Cc1ccccc1)N1CC[C@H]2[C@H](CO)Nc3ccc(C4=CCCCC4)cc3[C@H]21`: the outcome was inactive. `C[C@@H]1CCCCO[C@H](CN(C)CC2CCCCC2)[C@H](C)CN([C@@H](C)CO)C(=O)c2cc(NC(=O)Nc3ccccc3)ccc2O1`: the molecule was called inactive. `C[C@@H]1CN([C@H](C)CO)C(=O)c2cc(NC(=O)Nc3ccc(C(F)(F)F)cc3)ccc2O[C@@H](C)CCCCO[C@H]1CN(C)C(=O)NC1CCCCC1`: the molecule was classed as inactive. Consider `C[C@H]1CN([C@@H](C)CO)S(=O)(=O)c2ccc(C#Cc3ccc(F)cc3)cc2O[C@@H]1CN(C)C(=O)NC1CCCCC1`, for which the call was inactive. On to `C[C@@H](O)C#Cc1ccc2c(c1)O[C@H](CN(C)Cc1ccc(-c3ccccc3)cc1)[C@@H](C)CN([C@@H](C)CO)S2(=O)=O`, for which the result was inactive.

Regarding `C[C@H]1CCCCO[C@H](CN(C)S(=O)(=O)c2ccc(F)cc2)[C@@H](C)CN([C@@H](C)CO)C(=O)c2cc(NS(=O)(=O)c3ccc(Cl)cc3)ccc2O1`, the call was inactive. Still for that read-out and setting: under `C[C@@H]1CN([C@H](C)CO)C(=O)c2cc(NC(=O)Nc3ccc(C(F)(F)F)cc3)ccc2O[C@@H](C)CCCCO[C@H]1CN(C)S(=O)(=O)c1ccc(Cl)cc1` stands “inactive”; under `C[C@@H]1CN([C@H](C)CO)C(=O)c2cc(NS(=O)(=O)c3ccccc3)ccc2O[C@@H](C)CCCCO[C@@H]1CN(C)CC1CCCCC1`, “inactive”; under `C[C@@H]1CN([C@H](C)CO)C(=O)c2cc(NC(=O)Nc3ccc(C(F)(F)F)cc3)ccc2O[C@@H](C)CCCCO[C@H]1CN(C)S(=O)(=O)c1ccccc1`, “inactive”. Turning to `C[C@@H]1CN([C@@H](C)CO)C(=O)c2cc(NS(=O)(=O)c3cccs3)ccc2O[C@@H](C)CCCCO[C@H]1CN(C)Cc1ccc(C(F)(F)F)cc1`, the molecule was classed as inactive. On the same count and under the same terms, under `C[C@@H]1CCCCO[C@@H](CN(C)C(=O)Nc2ccc(C(F)(F)F)cc2)[C@H](C)CN([C@H](C)CO)C(=O)c2cc(NS(=O)(=O)c3ccc(F)cc3)ccc2O1` stands “inactive”; under `Cc1ccc(S(=O)(=O)N(C)C[C@H]2Oc3cc(C#Cc4ccncc4)ccc3S(=O)(=O)N([C@H](C)CO)C[C@H]2C)cc1`, “inactive”; under `C[C@@H]1CN([C@H](C)CO)C(=O)c2cc(NC(=O)Nc3ccccc3)ccc2O[C@@H](C)CCCCO[C@H]1CN(C)C(=O)Nc1ccc(C(F)(F)F)cc1`, “inactive”. On to `O=C(Nc1ccc(C(F)(F)F)cc1)Nc1ccc2c(c1)[C@@H]1C[C@H](CC(=O)N3CCc4ccccc4C3)O[C@H](CO)[C@@H]1O2`, for which the molecule was classed as inactive. Consider `CC(C)CC1NC(=S)N(Cc2ccccc2)C1=O` (configuration not stated), for which the molecule was classed as inactive. For `C[C@H](CO)N1C[C@H](C)[C@H](CN(C)Cc2ccc(C(F)(F)F)cc2)OCCCC[C@H](C)Oc2ccc(NC(=O)NC3CCCCC3)cc2C1=O`, the call was inactive. Take `C[C@@H]1CN([C@H](C)CO)C(=O)c2cc(NC(=O)c3ccccc3)ccc2O[C@@H](C)CCCCO[C@@H]1CN(C)Cc1ccc(C(F)(F)F)cc1`: the call was inactive. On the same count and under the same terms, next, `COc1ccccc1C(=O)Nc1ccc2c(c1)C(=O)N(C)[C@@H]1CC[C@@H](CC(=O)NCc3ccc(Cl)c(Cl)c3)O[C@H]1CO2`: “inactive”; `C[C@@H]1CN([C@H](C)CO)S(=O)(=O)c2ccc(C#CC3CCCC3)cc2O[C@H]1CN(C)Cc1cccnc1`: “inactive”. Take `C[C@H]1CN([C@@H](C)CO)C(=O)Cc2cc(NC(=O)NC3CCCCC3)ccc2O[C@H]1CN(C)Cc1ccc(-c2ccccc2)cc1`: the call was inactive. The same measure, in the same setting: under `C[C@H](CO)N1C[C@H](C)[C@H](CN(C)Cc2ccc(C(F)(F)F)cc2)OCCCC[C@H](C)Oc2ccc(NS(=O)(=O)c3ccc(F)cc3)cc2C1=O` stands “inactive”; under `COc1ccc(-c2ccc3c(c2)[C@@H]2[C@@H](CCN2S(=O)(=O)c2ccc(OC)cc2)[C@@H](CO)N3C)cc1`, “inactive”; under `C[C@@H]1CCCCO[C@H](CN(C)C(=O)Nc2ccc(C(F)(F)F)cc2)[C@@H](C)CN([C@@H](C)CO)C(=O)c2cc(NC(=O)Nc3ccc(C(F)(F)F)cc3)ccc2O1`, “inactive”. As to `CC(C)NC(=O)N(C)C[C@H]1OCCCC[C@@H](C)Oc2ccc(NC(=O)Nc3ccc(C(F)(F)F)cc3)cc2C(=O)N([C@@H](C)CO)C[C@H]1C`, the molecule was called inactive. Take `C[C@@H]1CN([C@H](C)CO)C(=O)c2cc(NC(=O)Nc3cccc4ccccc34)ccc2O[C@@H]1CN(C)C(=O)Nc1cccc2ccccc12`: the molecule was called inactive. On the same count and under the same terms, under `C[C@@H]1CN([C@H](C)CO)C(=O)c2cccc(NC(=O)Nc3cccc4ccccc34)c2O[C@@H]1CN(C)S(=O)(=O)c1ccc(Cl)cc1` stands “inactive”; under `C[C@H]1CCCCO[C@H](CN(C)Cc2ccc(C(F)(F)F)cc2)[C@@H](C)CN([C@@H](C)CO)C(=O)c2cc(NS(=O)(=O)c3ccc(F)cc3)ccc2O1`, “inactive”. For `C[C@@H]1CN([C@H](C)CO)C(=O)c2cc(NC(=O)Nc3ccc(F)cc3)ccc2O[C@@H](C)CCCCO[C@@H]1CN(C)Cc1ccc(Cl)c(Cl)c1`, the result was inactive.

Turning to `C[C@H](CO)N1C[C@H](C)[C@@H](CN(C)S(=O)(=O)c2cccc(F)c2)OCc2ccccc2-c2c(n(C)c3ccccc23)C1=O`, the call was inactive. Still for that read-out and setting: next, `C[C@@H]1CN([C@H](C)CO)C(=O)c2cc(NC(=O)Cc3ccccc3)ccc2O[C@@H](C)CCCCO[C@@H]1CN(C)Cc1ccc(C(F)(F)F)cc1`: “inactive”; `C[C@@H]1CN([C@H](C)CO)C(=O)CCCn2cc(nn2)CO[C@H]1CN(C)C(=O)Nc1ccc(-c2cccs2)cc1`: “inactive”.

With `C[C@H]1CCCCO[C@H](CN(C)C(=O)C2CCCCC2)[C@@H](C)CN([C@@H](C)CO)C(=O)c2cc(NS(=O)(=O)c3ccc(Cl)cc3)ccc2O1`, the molecule was called inactive. Regarding `C[C@@H]1CCCCO[C@@H](CN(C)S(=O)(=O)c2ccc(F)cc2)[C@H](C)CN([C@H](C)CO)C(=O)c2cc(NS(=O)(=O)c3ccc(Cl)cc3)ccc2O1`, the molecule was classed as inactive. `Cc1noc(C)c1S(=O)(=O)Nc1ccc2c(c1)C(=O)N([C@H](C)CO)C[C@@H](C)[C@H](CN(C)C(=O)Nc1ccc(C(F)(F)F)cc1)OCCCC[C@@H](C)O2`: the result was inactive. Regarding `C[C@@H]1CCCCO[C@H](CN(C)Cc2ccc(C(F)(F)F)cc2)[C@H](C)CN([C@@H](C)CO)C(=O)c2cc(NS(=O)(=O)c3ccc(Cl)cc3)ccc2O1`, the result was inactive.
